Source: PubChem (National Center for Advancing Translational Sciences (NCATS))
CHX counter: affects cycloheximide protein synthesis inhibition readout, counter-screen. 12% of 300,000 active. max response, %. cell reporter, cycloheximide protein synthesis inhibition counterscreen; in the data active means max response mostly above about 13%, no sharp cut-off; inactive means mostly below about 14%; further: read at 38.3 µM for the half of the compounds with a filed dose
Pf growth 96h: P. falciparum growth inhibition at 96 hours. P. falciparum luciferase reporter growth, 96 h. Potency, µM (titrated, usually from 28.7 µM), hits mostly inhibitors. 6.9% of 320,000 active
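Cell-based qHTS: luciferase-tagged P. falciparum in erythrocytes (2% hematocrit, 0.05% parasitemia final) incubated with compounds for 96 hours, 37 C, 5% CO2; luciferase detection reagent then added and luminescence measured.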
Pf growth 48h: inhibits P. falciparum growth in the first generation, 48 h; P. falciparum luciferase growth in erythrocytes, 48 h; Potency, µM (doses to about 28.7 µM), most hits filed as inhibitors; 5.9% of 310,000 active; AID 504832
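Parasite viability was followed by luminescence of a genomically integrated firefly luciferase. Cultures held 0.1% parasitemia at 2% hematocrit (final), incubated under 5% CO2 at 37 C.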
SARS PLP yeast: SARS-CoV PLP inhibition in yeast | S. cerevisiae expressing SARS-CoV PLpro, growth rescue | 0.19% of 330,000 active | Potency, µM (titrated, usually from 32.9 µM), usual class: activators; calls by dose curve; further: nearly all actives have a fitted effect of over 55% in size
Shiga toxin inh: blocks Shiga toxin action in Vero cells; Vero cells, Shiga toxin protein synthesis inhibition reporter; inhibition, % at 38.7 µM; 9.2% of 290,000 active; AID 2315; in the data active means inhibition mostly above about 28%, no sharp cut-off; inactive means mostly below about 43%
NS1 inh: inhibitors of influenza NS1 protein function. Potency, µM (highest dose often 46.1 µM). 0.4% of 270,000 active; calls by dose curve; further: actives are rising curves; nearly all actives have a fitted effect of over 50% in size
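Compounds were scored for reversing the slow growth caused by influenza A NS1 in S. cerevisiae, measured by optical density at 600 nm. Assay medium contained 2% galactose at pH 6.0; NS1-free yeast of the same strain were the positive control.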
Of the large screens only hits and unclear results are named; the others gave an inactive call. This is a sample that favours compounds with a hit; in the whole collection about 21% have one here. Unless noted, the call rests on the fitted dose curve; in most records, active means well fitted inhibition curve with a large enough effect; inconclusive means small, poorly fitted or top-dose-only effect, or another doubt; inactive means no such curve, though single readings can be large or run the other way.

CCCc1cc(C(=O)Nc2cc(OC)ccc2OC)cs1	CHX counter 18, Shiga toxin inh 30
COC(=O)c1c(-c2cc(OC)c(OC)c(OC)c2)c2ccc(OCc3ccccn3)cc2c(=O)n1-c1ccc(N)cc1	none (no result: CHX counter, Pf growth 96h, Pf growth 48h, SARS PLP yeast, Shiga toxin inh)
Cc1ccc(CN(C)C(=O)c2ccc3c(c2)NC(=O)CS3)o1	none
O=C(CN1CCN(C(=O)c2ccco2)CC1)Nc1cc(Cl)ccc1Cl	Pf growth 48h 1µM
COc1cc(/C=N/Nc2ccccc2C(F)(F)F)ccc1O	CHX counter 33, Pf growth 96h inconclusive, Shiga toxin inh 69
CC1CCCC(NC(=O)c2ccc3c(=O)n(CC4CCCO4)c(=O)[nH]c3c2)C1C (stereo not given)	Pf growth 96h inconclusive, Pf growth 48h 2.6µM
O=S(=O)(Nc1cccc(S(=O)(=O)N2CCCCC2)c1)c1ccccc1F	none (no result: CHX counter, Pf growth 96h, Pf growth 48h, Shiga toxin inh, NS1 inh)
COc1ccc(-c2cc3nc4ccccc4n3c(N)c2C#N)cc1	CHX counter 29, Shiga toxin inh 56
O=C(CNC(=O)c1ccccc1F)c1ccccc1	CHX counter 34
Cc1ccc2c(c1)=C(c1ccccc1)N(O)CC(=O)N=2	none
CCC(=O)Nc1cccc(NC(=O)c2ccc(C)cc2Cl)c1	Pf growth 96h inconclusive
Cc1ccc(NC(=O)CN2CCCCCC2)cc1Br	CHX counter 19, Pf growth 96h inconclusive (no result: NS1 inh)
COc1ccc(CNC(=O)CCn2c(=O)oc3ccccc32)c(OC)c1	Pf growth 96h inconclusive (no result: NS1 inh)
CN(C)S(=O)(=O)c1cccc(NC(=O)c2ccc(N3CCOCC3)c([N+](=O)[O-])c2)c1	Pf growth 96h inconclusive
Cc1cc2cc3c(cc2nc1SCc1ccccn1)OCCO3	Pf growth 96h inconclusive
NS(=O)(=O)c1ccc(N=Nc2c(O)ccc3ccccc23)cc1	none
Cc1cccc(NC(=O)N2CCc3ccccc3C2)c1C	CHX counter 29.0, Shiga toxin inh 39.4
CN(CC(=O)Nc1ccc(F)cc1)C(=O)COC(=O)c1cc(S(=O)(=O)N(C)C)ccc1N1CCCC1	Pf growth 96h 8.3µM, Pf growth 48h 12µM (no result: CHX counter, Shiga toxin inh, NS1 inh)
CCNC(=O)/C(C#N)=C/c1c(N2CCN(c3cccc(Cl)c3)CC2)nc2c(C)cccn2c1=O	Pf growth 96h inconclusive, Pf growth 48h 11.7µM
CCOC(=O)c1cnc2c(C)cc(Cl)cc2c1N1CCN(C)CC1	Pf growth 96h inconclusive (no result: Pf growth 48h)
CCCCOC(=O)c1ccc(OC(=O)N2CCOCC2)cc1	CHX counter 29
CCC(=O)Nc1ccccc1C(=O)OCc1ccc(C(=O)c2ccccc2)cc1	CHX counter 25
Cc1ccccc1NC(=O)N1CCc2ccccc2C1	none
O=C(CSc1nc2ccccc2o1)N/N=C/c1ccco1	CHX counter 21, Shiga toxin inh 50
CC(C)C(NC(=S)NCc1ccccc1)C(=O)O (stereo not given)	none (no result: Pf growth 96h)
O=C(c1ccc(-c2ccc(Cl)cc2Cl)o1)N1CCOCC1	CHX counter 42, Shiga toxin inh 80
O=C(COC(=O)c1cccs1)Nc1cccc(Cl)c1	none (no result: CHX counter, Shiga toxin inh, NS1 inh)
Fc1cccc(NC(=S)Nc2cccc3ccccc23)c1	none
CCN(Cc1ccccc1)S(=O)(=O)CCNC(=O)c1ccccc1	none (no result: CHX counter, Shiga toxin inh, NS1 inh)
CC(C)CC(=O)OC1C(N2CCOCC2)c2c(ccc(/C=C/C(=O)N3CCOCC3)c2O)OC1(C)C (stereo not given)	Pf growth 96h 2.6µM, Pf growth 48h inconclusive
CCOc1ccccc1NC(=O)COc1coc(CN2CCCc3ccccc32)cc1=O	Pf growth 96h inconclusive, Pf growth 48h 13µM (no result: CHX counter, Shiga toxin inh, NS1 inh)
N#Cc1ccc(NC(=S)NC(=O)CCc2ccc(S(=O)(=O)N3CCOCC3)cc2)cc1	none (no result: NS1 inh)
COC(=O)c1ccc(S(=O)(=O)N(Cc2cc3cc4c(cc3[nH]c2=O)OCO4)C2CCCCC2)cc1	none
O=C(NCc1ccc2c(c1)OCO2)c1ccc2c(c1)OCO2	CHX counter 26, Shiga toxin inh 46
Cc1csc(NC(=O)c2cc(C)oc2C)n1	CHX counter 28, Shiga toxin inh 74
COc1cccc(CNC(=O)CCC2CCCN(C(=O)C3CCOCC3)C2)c1 (stereo not given)	Pf growth 96h inconclusive
COc1ccc(C(=O)Oc2ccc3c(c2)OCO3)cc1OC	CHX counter 30, Shiga toxin inh 75
Cc1ccc(NS(=O)(=O)c2ccc3oc(=O)ccc3c2)cc1Cl	SARS PLP yeast inconclusive
Cc1ccc(N2C(=O)c3ccccc3C2C(=O)c2cc(C)ccc2O)cc1 (stereo not given)	CHX counter 40, Pf growth 96h 2.6µM, Pf growth 48h 2.6µM, Shiga toxin inh active
CN(C)c1ccc(/C=N/NC(=O)CN2CCCCC2)cc1Br	none (no result: Shiga toxin inh)
Nc1cc2ccncc2c2ccccc12	Pf growth 96h inconclusive, Pf growth 48h 0.117µM
Cc1ccc(NC(=O)OCCNC(=O)OC(C)C)cc1	CHX counter 42, Shiga toxin inh 81 (no result: NS1 inh)
Cc1cc(C)n2nc(SCC(=O)c3c(N)n(CC(C)C)c(=O)n(C)c3=O)nc2n1	Pf growth 96h inconclusive, Pf growth 48h 4.7µM (no result: NS1 inh)
O=C1CC(c2ccccc2)CN1C(=O)c1ccccc1 (stereo not given)	CHX counter 16
COc1cc2c(cc1NCc1ccccn1)oc1ccccc12	Shiga toxin inh 33, NS1 inh inconclusive (no result: Pf growth 96h)
CC1CCCC(C)N1/N=C/c1cc(Br)c(O)c(Br)c1 (stereo not given)	none
O=C(CN1CCOCC1)Nc1ccc2c(c1)OCCO2	CHX counter 16, Shiga toxin inh 50
CC1=CCC[C@@H]2[C@@](C)(CC/C(C)=C/C(=O)O)[C@H](C)CC[C@@]12C	none
CN(C)/C=C/C(=O)c1ccc(Cl)c([N+](=O)[O-])c1	CHX counter 21
CS(=O)(=O)c1nc(S(=O)(=O)c2ccc(Cl)cc2)c(N2CCC3(CC2)OCCO3)s1	Pf growth 96h 2.9µM
CCCCCC(O)(c1ccc(OC)cc1)C(CN1CCOCC1)c1ccccc1 (stereo not given)	Pf growth 48h 1.7µM
CCOC(=O)C1CCN(C(=O)C2CCCN(c3ncnc4c3nc3n4CCCCC3)C2)CC1 (stereo not given)	Pf growth 96h inconclusive, Pf growth 48h inconclusive
OC1CCCN(C(=S)NCc2ccccc2)C1 (stereo not given)	Pf growth 96h 3.29µM
N#Cc1cccc(-c2csc(N3CCC(C(N)=O)CC3)n2)c1	none (no result: CHX counter, SARS PLP yeast, Shiga toxin inh, NS1 inh)
Cc1ccc2cc3cc(C(=O)N4CCCCC4C)oc3nc2c1 (stereo not given)	CHX counter 21, Pf growth 48h 9.3µM, Shiga toxin inh 61
CCCCn1c(N)c(N(CC(C)C)C(=O)c2cc(-c3ccncc3)nc3ccccc23)c(=O)[nH]c1=O	Pf growth 48h inconclusive (no result: CHX counter, Shiga toxin inh, NS1 inh)
